Holding throughout (conditions): mRNA level, 48 h; actives raise or lower the signal
Read-out in assay [1]: Cytochrome P450 2C19 (Homo sapiens) (UniProt P33261)
Put plainly: LTEA_HepaRG_CYP2C19: Life Technologies and Expression Analysis (LTEA) Assay for CYP2C19 using HepaRG (AID 2283482). The gist of the method:
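Human HepaRG liver cells received test chemicals for 48 h (highest 100 uM, half-log dilutions in 0.5% DMSO). CYP2C19 mRNA induction or loss is read by multiplexed qRT-PCR and fitted in both directions versus vehicle.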

Read-out in assay [2]: CYP2C8 (gene 1558)
As to the kind of experiment: LTEA_HepaRG_CYP2C8: Life Technologies and Expression Analysis (LTEA) Assay for CYP2C8 using HepaRG (AID 2283483). The method, boiled down:
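This is a transcriptional endpoint in HepaRG cultures: 48 h exposure, highest concentration 100 uM. CYP2C8 mRNA is quantified by TaqMan qRT-PCR.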

Read-out in assay [3]: CYP2C9 (gene 1559)
As to the kind of experiment: LTEA_HepaRG_CYP2C9: Life Technologies and Expression Analysis (LTEA) Assay for CYP2C9 using HepaRG (AID 2283484). The gist of the method: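 Eight-point concentration-response (highest 100 uM, half-log dilutions) in HepaRG cells for 48 h; CYP2C9 expression by qRT-PCR normalized to ACTB, GAPDH, POLR2A. Bidirectional fit, DMSO baseline.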

Read-out in assay [4]: CYP2E1 (gene 1571)
As to the kind of experiment: LTEA_HepaRG_CYP2E1: Life Technologies and Expression Analysis (LTEA) Assay for CYP2E1 using HepaRG (AID 2283485). The method, boiled down:
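Assay uses 48 h exposure of HepaRG hepatic cells, eight concentrations to 100 uM. Expression of CYP2E1 is quantified by TaqMan qRT-PCR with ACTB, GAPDH and POLR2A normalization; curves fitted in both directions relative to vehicle.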

Read-out in assay [5]: Cytochrome P450 3A4 (Homo sapiens) (UniProt P08684)
As to the kind of experiment: LTEA_HepaRG_CYP3A4: Life Technologies and Expression Analysis (LTEA) Assay for CYP3A4 using HepaRG (AID 2283487). The gist of the method:
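In a human hepatic line (HepaRG), duplicate wells were treated 48 h with up to 100 uM chemical in half-log dilutions. Endpoint: CYP3A4 mRNA induction or loss relative to 0.5% DMSO vehicle, by qRT-PCR.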

Read-out in assay [6]: DNA damage-inducible transcript 3 (DDIT3), DDIT3 (gene 1649)
As to the kind of experiment: LTEA_HepaRG_DDIT3: Life Technologies and Expression Analysis (LTEA) Assay for DNA damage-inducible transcript 3 (DDIT3) using HepaRG (AID 2283488). The method, boiled down:
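Eight-point concentration-response (100 uM highest, half-log dilutions) in HepaRG, 48 h, duplicate wells. Endpoint: qRT-PCR mRNA, normalized (ACTB, GAPDH, POLR2A), bidirectional fitting with DMSO as baseline.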

Read-out in assay [7]: Pro-epidermal growth factor (Homo sapiens) (UniProt P01133)
Put plainly: LTEA_HepaRG_EGF: Life Technologies and Expression Analysis (LTEA) Assay for Epidermal growth factor (EGF) using HepaRG (AID 2283489). The gist of the method: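 EGF expression changes in human HepaRG cells are scored by bidirectional fitting relative to 0.5% DMSO controls. Chemicals are tested at eight half-log concentrations up to 100 uM for 48 h in serum-free induction medium.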

Read-out in assay [8]: Ezrin (EZR), EZR (gene 7430)
Put plainly: LTEA_HepaRG_EZR: Life Technologies and Expression Analysis (LTEA) Assay for Ezrin (EZR) using HepaRG (AID 2283491). The gist of the method:
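Gain or loss of EZR mRNA is scored relative to 0.5% DMSO in human HepaRG cultures treated 48 h with test chemicals in duplicate, eight half-log concentrations from 100 uM.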

Read-out in assay [9]: CYP4A11 (gene 1579)
Put plainly: LTEA_HepaRG_CYP4A11: Life Technologies and Expression Analysis (LTEA) Assay for CYP4A11 using HepaRG (AID 2283486). The method, boiled down:
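Readout is CYP4A11 mRNA induction or suppression (qRT-PCR, ACTB/GAPDH/POLR2A normalization) in human HepaRG cells after 48 h chemical treatment, concentrations to 100 uM in 0.5% DMSO, fitted bidirectionally against vehicle.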

Read-out in assay [10]: Early growth response protein 1 (EGR1) transcription factor, EGR1 (gene 1958)
Put plainly: LTEA_HepaRG_EGR1: Life Technologies and Expression Analysis (LTEA) Assay for Early growth response protein 1 (EGR1) transcription factor using HepaRG (AID 2283490). The gist of the method: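 EGR1 expression change in human HepaRG after 48 h chemical exposure, assessed by housekeeping-normalized qRT-PCR; concentration-response up to 100 uM, fitted in both directions against DMSO controls.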

What is called AC50 is the concentration giving half of the maximal activity seen.

Where “and” joins values, the source holds several entries; their conditions need not be identical. Identical values can stand only once. Where a structure was tested more than once in an assay, its records may differ in their call. Calls of active or inactive are those of the source. Rule for the calls: active = hit-call score of the fitted dose curve at least 0.9, where 1 is the maximum; inactive = score below 0.9.

Chain of Cytochrome P450 2C19 (Homo sapiens) (P33261 whole entry, looked up): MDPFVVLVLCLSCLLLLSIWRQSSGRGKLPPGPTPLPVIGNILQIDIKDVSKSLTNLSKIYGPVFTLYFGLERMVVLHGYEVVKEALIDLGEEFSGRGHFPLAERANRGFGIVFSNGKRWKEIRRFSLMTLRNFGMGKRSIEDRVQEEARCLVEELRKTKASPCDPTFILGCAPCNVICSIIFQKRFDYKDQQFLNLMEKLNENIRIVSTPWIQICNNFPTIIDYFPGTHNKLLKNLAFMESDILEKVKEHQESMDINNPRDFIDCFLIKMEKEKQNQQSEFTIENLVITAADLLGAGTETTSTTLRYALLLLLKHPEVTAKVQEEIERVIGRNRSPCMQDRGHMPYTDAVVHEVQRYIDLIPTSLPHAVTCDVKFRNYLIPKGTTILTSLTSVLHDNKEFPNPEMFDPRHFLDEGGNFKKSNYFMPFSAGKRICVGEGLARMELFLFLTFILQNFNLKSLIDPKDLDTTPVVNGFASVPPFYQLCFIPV
Chain of Cytochrome P450 3A4 (Homo sapiens) (P08684 whole entry, looked up): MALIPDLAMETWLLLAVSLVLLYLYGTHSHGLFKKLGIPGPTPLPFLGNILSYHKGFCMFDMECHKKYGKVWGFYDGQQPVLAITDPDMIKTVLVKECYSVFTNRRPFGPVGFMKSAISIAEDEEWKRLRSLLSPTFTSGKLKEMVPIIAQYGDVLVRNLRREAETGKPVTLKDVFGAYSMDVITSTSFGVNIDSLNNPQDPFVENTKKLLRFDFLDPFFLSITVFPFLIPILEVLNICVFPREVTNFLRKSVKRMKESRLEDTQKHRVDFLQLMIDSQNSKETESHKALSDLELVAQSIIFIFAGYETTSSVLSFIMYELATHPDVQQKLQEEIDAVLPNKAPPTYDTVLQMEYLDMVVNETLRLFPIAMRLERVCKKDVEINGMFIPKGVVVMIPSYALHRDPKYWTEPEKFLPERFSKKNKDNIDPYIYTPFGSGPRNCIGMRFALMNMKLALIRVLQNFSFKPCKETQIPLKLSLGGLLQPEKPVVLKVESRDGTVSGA

Turning to `O=S(=O)(O)C(F)(F)C(F)(F)C(F)(F)C(F)(F)C(F)(F)C(F)(F)C(F)(F)C(F)(F)F`, the AC50 was 89.3 µM (active) and 12.1 µM (active) and 11 µM (active) in [1]; 88.2 µM (active) and 12.1 µM (active) and 87.9 µM (active) in assay [2]; 80.2 µM (active) and 88.7 µM (active) in [3]; 61.1 µM (active) [middle of 4 runs] in [4]; 60.1 µM (active) [middle of 4 runs] in assay [6]; 50 µM (active) and 14.2 µM (active) in assay [8]. In addition, the compound was called inactive in [1], in [3], in assay [5], in assay [7] and in assay [8].
With `C[C@H]1[C@H](c2ccc(Cl)cc2)SC(=O)N1C(=O)NC1CCCCC1`, the AC50 in assay [1] was 89 µM (active); in assay [2], 77.8 µM (active); in [3], 78.6 µM (active); in [4], 32.5 µM (active); in assay [9] it was 40.4 µM (active); in assay [5], 90 µM (active). For the same compound, the figures for the AC50 in assay [6] and in assay [8] were 72.3 µM (active) and 77.9 µM (active), respectively. For the same compound, the call in assay [7] was inactive.
With `N#CN`, the compound was classed as inactive in [1], in assay [2], in assay [3], in assay [4], in [9] and in assay [5]. The compound was classed as inactive in [6], in assay [7] and in assay [8].
Regarding `CNC(=O)CSP(=S)(OC)OC`, the outcome in assay [1], in assay [2], in assay [3], in assay [4], in [9] and in assay [5] was inactive. The call in [6], in assay [7] and in assay [8] was inactive.
In the case of `O=C(O)CCCOc1ccc(Cl)cc1Cl`, the AC50 was 14 µM (active) in [1], 14.6 µM (active) in assay [2] and 10.1 µM (active) in assay [9]. Also, the compound was classed as inactive in assay [3], in assay [4], in [5], in assay [6], in assay [7] and in [8].
As to `O=C(O)COc1ccc(Cl)cc1Cl`, the AC50 was 19.6 µM (active) in assay [1], 22 µM (active) in assay [2], 29.3 µM (active) in [4] and 38.1 µM (active) in assay [9]. Moreover, the compound was classed as inactive in assay [3], in assay [5], in assay [6], in assay [7] and in assay [8].
With `CCC(C)(C)C(=O)OC1=C(c2ccc(Cl)cc2Cl)C(=O)OC12CCCCC2`, the compound was called inactive in assay [1], in assay [2], in assay [3], in [9], in [6] and in [7]. In addition, the outcome in assay [8] was inactive. In addition, the AC50 in assay [4] was 23.1 µM (active); in assay [5], 25 µM (active).
On to `C#CCN1C(=O)COc2cc(F)c(N3C(=O)C4=C(CCCC4)C3=O)cc21`, for which the AC50 in [1] was 6.97 µM (active); in [4], 26.1 µM (active); in [9], 20.5 µM (active); in assay [5], 3.65 µM (active). For the same compound, the compound was classed as inactive in assay [2], in assay [3], in assay [6], in [7] and in [8].
Turning to `CNC(=O)/C=C(\C)OP(=O)(OC)OC`, the compound was classed as inactive in assay [1], in [2], in assay [3], in assay [4], in [9] and in [5]. The compound was classed as inactive in assay [6], in assay [7] and in assay [8].
Consider `O=C(NC(=O)c1c(F)cccc1F)Nc1ccc(OC(F)(F)C(F)OC(F)(F)F)c(Cl)c1` (stereo unspecified), for which the result in [1], in assay [2], in assay [3], in assay [4], in [9] and in assay [5] was inactive. Further, the call in [6], in assay [7] and in assay [8] was inactive.
For the compound `COP(=S)(OC)Oc1ccc([N+](=O)[O-])cc1`, the AC50 in [1] is 50 µM (active). The compound was called inactive in [2], in assay [3], in assay [4], in assay [9], in assay [5] and in [6]. The call in assay [7] and in assay [8] was inactive.
For `CC(C)N(C(=O)COc1nnc(C(F)(F)F)s1)c1ccc(F)cc1`, the outcome in [1], in [2], in [3], in assay [9], in [5] and in [6] was inactive. Besides, the call in assay [7] and in [8] was inactive. Moreover, in [4], the AC50 is 42.2 µM (active).
As for `COP(=O)(OC)OC=C(Cl)Cl`, the compound was called inactive in [1], in assay [2], in assay [3], in assay [4], in assay [9] and in assay [5]. For the same compound, the compound was classed as inactive in assay [6], in assay [7] and in [8].
Turning to `O=[N+]([O-])c1c(Cl)c(Cl)c(Cl)c(Cl)c1Cl`, the call in assay [1], in [2], in [3], in [5], in assay [6] and in assay [7] was inactive. Moreover, the result in assay [8] was inactive. Besides, the AC50 in assay [4] is 34.3 µM (active).
`COP(=S)(OC)Oc1ccc(SC)c(C)c1`: the AC50 in assay [1] is 50 µM (active); in assay [4] it was 18.9 µM (active). In addition, the compound was called inactive in assay [2], in assay [3], in assay [9], in assay [6], in assay [7] and in assay [8].
Regarding `CN1CSC(=S)N(C)C1`, the outcome in assay [1], in assay [2], in assay [3], in assay [4], in assay [9] and in assay [5] was inactive. Besides, the call in assay [6], in [7] and in assay [8] was inactive.
Take `Cc1[nH]c(=O)n(C(C)(C)C)c(=O)c1Cl`: the AC50 in [1] is 31.1 µM (active); in [4], 37 µM (active). Moreover, the outcome in [2], in [3], in [9], in [5], in assay [6] and in assay [7] was inactive. In assay [8], the result was inactive.
For the compound `CC(C)OC(=O)Nc1cccc(Cl)c1`, the compound was classed as inactive in [1], in [2], in assay [3], in [9], in [5] and in assay [6]. Moreover, the result in assay [7], in assay [10] and in assay [8] was inactive.
Turning to `CCOCN(C(=O)CCl)c1c(C)cccc1CC`, the AC50 in assay [1] is 89.5 µM (active); in assay [2], 83.6 µM (active); in assay [3], 80.2 µM (active); in [4], 81.3 µM (active); in [9] it was 83.5 µM (active). Moreover, the result in assay [5], in assay [6], in assay [7] and in assay [8] was inactive.
For the compound `CC(C)(C)C(O)/C(=C\c1ccc(Cl)cc1Cl)n1cncn1` (stereo unspecified), the AC50 in assay [1] was 4.01 µM (active); in assay [2] it was 3.88 µM (active); in assay [4], 12.9 µM (active); in [9] it was 21.9 µM (active); in [5], 84.5 µM (active); in [6], 29.4 µM (active). In assay [8], the concentration at half-maximal activity (AC50) is 86.6 µM (active). Also, the compound was called inactive in assay [3] and in [7].
With `CCC(C)(NC(=O)c1cc(Cl)c(C)c(Cl)c1)C(=O)CCl` (stereo unspecified), the AC50 was 85.4 µM (active) in assay [1]; 81.6 µM (active) in assay [2]; 79.5 µM (active) in assay [3]; 44 µM (active) in [4]; 50.2 µM (active) in assay [9]; 88.2 µM (active) in [5]. Moreover, the AC50 was 78.3 µM (active) in assay [6] and 75.7 µM (active) in assay [8]. Besides, the outcome in [7] was inactive.
Take `CCC(C)Nc1c([N+](=O)[O-])cc(C(C)(C)C)cc1[N+](=O)[O-]` (stereo unspecified): the AC50 in assay [1] is 12.9 µM (active); in assay [2] it was 12.6 µM (active); in assay [4] it was 49.3 µM (active); in [9] it was 50 µM (active); in [5] it was 6.12 µM (active); in assay [7], 10.7 µM (active). The call in assay [3], in assay [6] and in [8] was inactive.
As to `CCN(CC)C(=O)SCc1ccc(Cl)cc1`, the AC50 was 17.7 µM (active) in assay [1], 27.3 µM (active) in assay [4] and 9.92 µM (active) in assay [5]. For the same compound, the outcome in assay [2], in assay [3], in assay [9], in assay [6], in assay [7] and in assay [8] was inactive.
As for `O=C1c2ccccc2C(=O)N1SC(Cl)(Cl)Cl`, the outcome in [1], in assay [2], in assay [3], in [4], in [9] and in assay [5] was inactive. For the same compound, the compound was called inactive in assay [6], in assay [7] and in assay [8].

The values above are taken from PubChem BioAssay (EPA / NIEHS).
